A selection: hits, their analogues and other compounds. The true share with any hit is near 1.9%.
HSF-1 act – increases HSF-1 driven luciferase reporter signal. NIH3T3-HGL HSF-1 luciferase reporter, MG132, 8 h; 100% = twice DMSO control signal. activation, % at 9 µM. 300,000 tested, 1.7% active;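 active = mean replicate activation of at least 50% with a set share of replicates each reaching 50%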
zVAD death inh – blocks zVAD induced death of L929 cells. L929 zVAD necroptosis rescue, ATP luminescence, 24 h; with zVAD 60 µM. viability rescue, % at 10 µM. 220,000 tested, 0.38% active;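 active = activation, scaled between plate controls, above about 75%, limit read from the data; inactive = activation under that limit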
TNF necrop inh – blocks TNF-alpha induced death of Jurkat FADD-/- cells; Jurkat FADD-/- TNF necroptosis rescue, ATP luminescence, 24 h; 0 = TNF only, 100 = no-TNF cells; activation (protection from cell death), % at 10 µM; 220,000 tested, 0.068% active;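 active = activation, meaning protection from cell death, of at least 50% relative to plate controls; inactive = activation below 50%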;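 note: necroptosis triggered by 40 ng/mL TNF-alpha added together with compound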
Hsp70 activator – Hsp70 transcriptional activation, primary screen. activation, % at 10 µM. 200,000 tested, 0.04% active. AID 1203. HeLa Hsp70 promoter luciferase reporter, luminescence; scaled: vehicle 0, proteasome-inhibitor control 100%;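 active = activation above the mean across all tested compounds plus 3 SD, cutoff set per campaign, cut at about 5.5% in these data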
A number is an active result; n = inactive; u = inconclusive; x = not tested or not shown.

SMILES	HSF-1 act	zVAD death inh	TNF necrop inh	Hsp70 activator
CCOC(=O)c1c(CSc2ccccc2)n(C)c2ccc(O)c(CN3CCOCC3)c12	70.2	n	n	n
CC1CCN(c2ccc(C(=O)NCc3cccs3)cn2)CC1	52	n	n	n
CC(C)CN(CC(C)C)S(=O)(=O)N1CCC(C(=O)NCc2ccc3c(c2)OCO3)CC1	n	n	n	n
Cc1cccc2c(N=Nc3ccccc3)c(O)[nH]c12	61.1	x	x	x
N#CCSc1nc2sc3c(c2c(=O)n1C1CCCCC1)CCCC3	n	n	68.4	n
Cn1c(CCNC(=O)c2cccs2)nnc1SCC(=O)Nc1nc(-c2ccccc2)cs1	54	n	n	n
O=Cc1ccc(N2CCCC2)c([N+](=O)[O-])c1	n	n	n	n
Cc1noc(C)c1COC(=O)c1ccccc1NC(=O)Cc1ccccc1	n	n	n	n
COc1ccc2c(c1)CC/C2=N\OC(=O)c1ccccc1C	61	n	n	n
Nc1c(C(=O)NCCc2ccc(Cl)cc2)sc2ccc(S(=O)(=O)N3CCCCC3)cc12	62.7	n	n	n
CCn1c(SCc2nc3ccccc3s2)nnc1-c1ccccc1	n	n	n	n
COc1ccc(NC(=O)c2nc3nccc(C)n3n2)cn1	n	n	n	n
CCc1nnc(SCC(=O)Nc2ccc(N3CCOCC3)cc2)o1	n	n	n	n
CC1(C)CC(=O)/C(=C\c2cccc([N+](=O)[O-])c2)C(C)(C)N1	76	n	n	n
COc1cc2c(cc1OC)C(C)N(S(=O)(=O)c1ccc(C)cc1)CC2 (centres undefined)	60	x	x	x
C=C1SC(=Nc2c(C)cccc2Cl)N(C(=O)c2sc3ccccc3c2Cl)C12CCCCC2	n	n	n	x
CC(C)c1ccc(OCC(=O)Nc2ccc3oc(=O)ccc3c2)cc1	n	x	x	x
Cc1cccc(-c2noc(-c3ccc(Cl)cc3[N+](=O)[O-])n2)c1	n	n	n	n
O=[N+]([O-])c1ccc(-c2csc(Nc3ccccc3)[n+]2Cc2ccccc2)cc1	84	n	n	n
Cc1ccc(OCc2ccc(C(=O)Nc3nccs3)o2)cc1	60.3	n	n	n
CCOc1ccc(S(=O)(=O)N(CC)CC(=O)NCc2cccnc2)cc1C	n	x	x	x
COc1ccc(N2CCN(C(=O)[C@H](Cc3c[nH]c4ccccc34)NC(C)=O)CC2)cc1	61.8	n	n	n
O=C(/C=C/Nc1ccc(F)c(F)c1)c1ccc(Br)cc1	u	x	n	n
CCN(CC)C(=O)Oc1ccc(Br)cc1C(=O)Nc1ccc(F)cc1F	72.4	n	n	x
O=Cc1ccc(OCc2ccc3ccccc3c2)cc1	60.1	x	x	x
SMILES	HSF-1 act	zVAD death inh	TNF necrop inh	Hsp70 activator
CCCCN1C(=O)N(C)C2NC(=S)NC21 (centres undefined)	n	n	n	x
CCN(CC)c1ccc(/C=N/NC(=S)NCc2ccc(OC)cc2)cc1	53	n	n	n
Cc1ccc(-c2noc(CCC(=O)Nc3cc(C)ccn3)n2)cc1	69.1	n	n	n
CCOC(=O)Cc1ccc2sc(-c3ccccc3)nc2c1	92.4	n	n	n
CCN(CC)c1nc(C)nc2c1cnn2CCc1ccccc1	57	n	n	n
CCN(c1ccccc1)S(=O)(=O)c1ccc(C(=O)NCCCn2ccnc2)cc1	n	n	n	n
CC(=O)/C=C/n1c(=S)oc2ccccc21	141	n	n	n
Fc1ccc(CNC2CCN(Cc3ccccc3)CC2)cc1	n	x	x	x
COc1cc(/C=C(\C#N)C(=O)Nc2cccc(C(=O)O)c2)ccc1OCc1ccc(Cl)cc1	112.8	x	x	x
O=C(Nc1ccccc1)C(=O)c1c[nH]c2ccccc12	68	x	x	x
COc1ccccc1Nc1nc(N)nc(CN2CC(C)CC(C)C2)n1 (centres undefined)	n	n	n	n
CCN(CC)c1ncnc2c1cnn2Cc1ccc(C)cc1	n	x	x	x
Cc1ccc(/C=C/C(=O)Nc2ccc(S(=O)(=O)Nc3cc(C)nc(C)n3)cc2)cc1	63.8	x	x	x
O=C(c1ccc2c(=O)n3c(nc2c1)CCCCC3)N1CCc2ccccc21	n	n	n	x
CN1C[C@@H]2C(c3ccc(C(F)(F)F)cc3)C3(c4cccnc4)CC2(C3)[C@H]1c1ccccc1 (some centres undefined)	n	n	n	x
CN=C1S/C(=C/c2cn(CC(=O)OC)c3ccccc23)C(=O)N1C	n	n	n	x
COc1ccc(OC)c(-n2c(=O)c3ccccc3c3ccccc3c2=O)c1	59	n	n	n
Cc1cc(C)cc(Cn2ncc(Cl)c(Cl)c2=O)c1	116.9	n	n	n
Cc1ccc(C(=O)NNC(=S)NC(=O)c2ccccc2)cc1	n	x	x	x
COc1ccc(-c2csc(NC(=S)NC(=O)c3ccco3)n2)cc1	52	n	n	n
O=C(Nc1ccc(Nc2ccccc2)cc1)c1ccc(Cl)cc1Cl	n	x	x	x
O=C(O)CN1C(=O)/C(=C/c2ccccc2Br)Oc2ccccc21	70	x	x	x
Oc1[nH]c2ccccc2c1N=Nc1cccc(Cl)c1	68.9	x	x	x
Cc1ccc(S(=O)(=O)n2c(=O)oc3ccccc32)cc1	79.6	n	n	n
Cc1[nH][nH]c(=O)c1C(c1c(C)[nH][nH]c1=O)c1cn(Cc2cccc3ccccc23)c2ccccc12	x	n	n	n
SMILES	HSF-1 act	zVAD death inh	TNF necrop inh	Hsp70 activator
C[C@H](NC(=O)[C@@H]1CSC2c3ccccc3C(=O)N21)C(=O)NCCc1ccccc1 (some centres undefined)	70.2	x	x	x
O=C1COc2ccc(C(=O)/C=C/c3ccccc3)cc2N1	53.4	n	n	n
N#Cc1ccccc1OCC(=O)OCCCOC(=O)COc1ccccc1C#N	n	x	x	x
C=C(C)CSc1nc2sc3c(c2c(=O)n1C1CCCCC1)CCN(C)C3	n	n	n	x
COc1ccc(CNC(=O)c2nc(S(=O)(=O)Cc3ccccc3)ncc2Cl)cc1	247.9	x	x	x
NC(=O)COC(=O)CC12CC3CC(CC(Br)(C3)C1)C2	n	n	n	n
C=CCN1C(=O)NC(c2ccccc2)(C(F)(F)F)S/C1=C(\C#N)c1nnc(N2CCOCC2)n1-c1ccccc1 (centres undefined)	83.4	x	n	n
Fc1ccc(C2=NNC(=NCc3ccccc3)SC2)cc1F	x	n	51.2	n
O=C(CCn1c(=O)[nH]c2ccsc2c1=O)Nc1ccc(F)c(F)c1	n	n	n	n
CC1=C(C(=O)N2CCOCC2)C(c2c(C)cc(C)cc2C)NC(=S)N1 (centres undefined)	95	n	n	n
O=C(Nc1ccc(S(=O)(=O)N2CCOCC2)cc1)c1ccc(Cl)cc1Cl	n	x	x	x
COc1cccc(NC(=O)Nc2cccc(C(=O)O)c2)c1	n	n	n	n
COc1ccc(NC2CCCN(C(=O)CN3C(=O)c4ccccc4C3=O)C2)cc1OC (centres undefined)	n	x	x	x
Cc1ccc(Cn2ncc(Cl)c(Cl)c2=O)cc1	n	n	n	n
Fc1ccc(F)c(C2=NNC(=Nc3ccccc3F)SC2)c1	81.5	n	n	n

High-throughput results (PubChem BioAssay)
